Reference: ChEMBL document CHEMBL4513216, “Probing the Open Global Health Chemical Diversity Library for Multistage-Active Starting Points for Next-Generation Antimalarials” (ACS Infect Dis, 2020)
In all, about 65,000 compounds went through this assay and about 2,100 (3.2%) showed an effect of 50% or more. The median lay at about -52%. Only a selection was taken, and strong results are over-represented in it overall.

System: Plasmodium falciparum
Assay: Screen against P. falciparum Asexual Blood Stage (ABS), at 5uM
Format: functional, Dd2
Conditions: tested at 5 uM

Structure (SMILES)	INHIBITION [%]
O=C(c1cccc(-n2cccn2)c1)N1CCCOC(CN2CCCC2)C1 (stereo not drawn)	53.4
Cc1cccc2c(CCNC(=O)NCCC[S+](C)[O-])c[nH]c12 (stereo not drawn)	-85.3
Cc1ccc(CN2CCCC3(COCCN(Cc4c[nH]nn4)C3)C2)s1 (stereo not drawn)	37.3
N#Cc1ccc(NC2CCN(Cc3ccccn3)CC2)c(F)c1	-118
CS(=O)(=O)N1CCC(c2nc3ccc(-c4cccc(F)c4)cn3n2)CC1	-44.9
COC(=O)c1ccc(N2CCN(C(=O)c3cccnc3)C(C)C2)cc1 (stereo not drawn)	-5.1
CC(C)Nc1nc(N2CCCC2)nc2c1CN(C(C)C)CC2	66.8
CN(C)c1cc(C(=O)N2CCCC2)ccn1	55.6
CC(C)CN1C[C@@H]2CN(S(=O)(=O)c3cccs3)C[C@@H]2C1=O	-43.6
COc1ncccc1CNCc1c(C(C)C)nn(C)c1N(C)C	11
Cc1ccccc1CN1C[C@@H](CN(C)CCO)[C@@H](CO)C1	7.46
Cc1csc2c(C3CCCN(C(=O)CCn4ccnc4)C3)nc(C)n12 (stereo not drawn)	-97.3
CC1CCCCN1CCNC(=O)c1ccn(-c2ccccc2)n1 (stereo not drawn)	22
Cc1ccccc1C(C)N(C)Cc1nc2c(cnn2C)c(=O)[nH]1 (stereo not drawn)	-198
Cc1ccc(C(=O)N2C[C@@H]3[C@@H](C2)OCC(=O)N3Cc2cccnc2)o1	-84.3
Cn1cc(NS(=O)(=O)c2ccc3c(c2)CCCC3)ccc1=O	-133
Cc1ccccc1C1(C(=O)NCCN2CCCC2)CCOCC1	-5.04
Cc1nc2c(c(NC3CC3)n1)CCN(C(=O)CCO)CC2	-79.7
CCN(CC)Cc1ccc(C(=O)NC2CCc3cc(Cl)ccc32)o1 (stereo not drawn)	56
CN(C)CC(=O)N1CCC2(CCc3ccc(-c4ccncc4)cc32)CC1	-41.7
Cc1nn(C)c(N2CCOCC2)c1CNCc1ccc(CO)c(F)c1	-77.5
CC(C)Nc1nc(N2CCCC2)nc2c1CN(C)CC2	48.5

Structure (SMILES)	INHIBITION [%]
O=C(NCC1CC1)[C@H]1C[C@H]2OCC[C@H]2N(CCc2ccccc2)C1	-62.8
CCN(CC)S(=O)(=O)N1CC[C@H](c2ccccc2)[C@@H]2[C@H]1CCCCN2C	41.2
O=C1CCC2(CCN(Cc3ccc(F)cc3Cl)CC2)CN1CCO	-54
O=C(c1ccc(Cl)cc1)N1CCC(N2CCNC2=O)CC1	-169
Cc1cc(N2CCC3(CCCN(CCO)C3=O)C2)nc2ccccc12 (stereo not drawn)	19.1
O=C(NCCn1ccnc1)N1CCCC1c1ccncc1 (stereo not drawn)	-10
c1ccc(C2CCCN(c3ncnc4c3CCNC4)CC2)cc1 (stereo not drawn)	61.2
c1ccc(OCC2CC2)c(CNC2CCc3ncnn3C2)c1 (stereo not drawn)	51.2
C[C@@H]1CN(CCC(=O)N(C)Cc2ccccc2)C[C@@]1(O)C1CCC1	20.7
COc1c(CNC2CCc3cc(Cl)ccc32)c(C)nn1C (stereo not drawn)	21.4
CN(Cc1cccs1)C(=O)CN1CCOC(Cn2cncn2)C1 (stereo not drawn)	-56
CC(=O)N(Cc1ncc(C)o1)C1CCN(Cc2nccn2C)C1 (stereo not drawn)	-133
COc1ccc(CN2CCc3ncnc(C4CC4)c3CC2)cc1	-30.4
CCCn1nccc1NC(=O)CN1CCc2cnc(C(C)C)nc2C1	-4.64
Cc1ccc(OCC(=O)NS(=O)(=O)c2cccnc2)cc1C	-19.2
O=C1CC(c2ccncc2)C2(CCN(CCc3ccccc3)CC2)N1 (stereo not drawn)	-55.3
CCc1nc(C2CCCN2CCCc2nc3ccccc3o2)no1 (stereo not drawn)	-157
NC(=O)NCC(=O)N1C[C@@H]2CC[C@H]1CN(Cc1ccccc1)C2	-9.53
Cc1cccc(CN2CCc3nnc(CN4CCCC4=O)n3CC2)n1	-48.8
CCc1noc(C2CCCCN2C(=O)c2ccccc2)n1 (stereo not drawn)	-89.7
CNC(=O)[C@H]1CO[C@H]2CCN(Cc3ccc4ccccc4n3)C[C@H]2C1	-51.5
Cc1cccc(C(=O)N2CCC3(CC2)CC(c2cnn(C)c2)CO3)c1 (stereo not drawn)	-85.1

Structure (SMILES)	INHIBITION [%]
CN(C)C(=O)CN1C(=O)C[C@@H]2[C@@H]1CCN2Cc1cccc(C#N)c1	-63
COC(=O)NCC(=O)NC(c1ccc(Cl)cc1)C(F)(F)F (stereo not drawn)	38
Cc1nc(CN2C[C@@H](NS(=O)(=O)N(C)C)[C@H](C(C)C)C2)cs1	19.1
Cc1cc(C(=O)N2CCc3ncc(CN4CCCC4)n3CC2)no1	-1.1
CN1CCC(CCc2ccnc(NC(=O)c3ccccn3)c2)CC1	-102
Cc1ccc(CN2CCC3(CC(=O)N(c4ccc5c(c4)OCO5)C3)C2)o1 (stereo not drawn)	-11.7
CC(=O)N1CC2(CCN(Cc3ccc(Cl)cc3)C2)Cc2ccccc21 (stereo not drawn)	9.12
CCN(CC)C(=O)CCc1nc(-c2cnn3c(C)cc(C)nc23)no1	-59.8
O=C1N(Cc2ccc(F)c(F)c2)CCCC12CCN(C1CCCCC1)C2 (stereo not drawn)	60.9
O=c1cc(N2CCCC2)cnn1CC(F)F	-88.9
COc1ccc(-c2nc(CCNC(=O)NC3CCC(O)CC3)co2)cc1 (stereo not drawn)	-13.7
CN(C)CCn1c(=O)n(C)c(=O)c2ccccc21	-7.78
O=C(CC1CC1)N1CCC2(CCCN(CCOc3ccccc3)C2)C1 (stereo not drawn)	57.8
CCC[C@@H]1CN(C(=O)c2conc2-c2ccccc2)C[C@H]1N(C)C	52.8
Clc1cccc(C(CNc2ncccn2)N2CCOCC2)c1 (stereo not drawn)	-57
CCCn1ncc(-c2ccnc(NC3CCSC3)n2)c1C (stereo not drawn)	-10.1
COc1ccc(C)cc1C(=O)NC(CC(=O)O)c1cccs1 (stereo not drawn)	-134
CN1CC(c2ccccc2)CC2(CCN(CC(=O)N(C)C)CC2)C1 (stereo not drawn)	53.8
CCOCC(=O)NCC(Cc1cccc(F)c1)N1CCCCC1=O (stereo not drawn)	-88
O=C(CCc1nccs1)N1CCN(c2ccccn2)CC1	-127
CC(C)COc1ccccc1C(N)CC(C)C (stereo not drawn)	28.3
Cc1ccc(CCC(=O)N2CCC(Nc3cccnn3)CC2)cc1	-69.1

Structure (SMILES)	INHIBITION [%]
COCCN1CCC2(CC1)CC(NC(=O)CN(C)C)c1ccccc1O2 (stereo not drawn)	67.7
O[C@H]1CC[C@@H](Cc2cc(-c3ccc(F)cc3)on2)O[C@@H]1CNCC1CC1	63.5
Cc1csc2c(N3CCC(NCCc4ccnn4C)CC3)ncnc12	-18.8
COC(=O)c1ccc(CNCc2cn(C)nc2C)cc1	-133
CCc1[nH]c2c(CNC(=O)C3CCCN(C)C3)cc(C)cc2c1C (stereo not drawn)	0.72
O=C(CNC(=O)c1cnccn1)Nc1ncc[nH]1	-51.8
CC(C)n1ncc2c1NC(=O)CC21C(=O)Nc2c(Br)cc(Cl)cc21 (stereo not drawn)	-72.6
O=C(NC1CCCN(CCCc2ccccc2)C1)c1ccc(Cl)s1 (stereo not drawn)	60.9
CC(C)(C)CN1CCCC12Cc1ccccc1CNC2=O (stereo not drawn)	2.53
CC(C)NC(=O)Nc1ccc(-c2nc(C(C)C)no2)cc1	-60.3
CCN1CCN(C2CCN(Cc3nnc(C(C)(C)C)o3)CC2)C1=O	-29.7
CCn1c(=NC(=O)CSCC(=O)Nc2nccs2)sc2ccccc21	32.3
CSc1ccc(CNC(c2ccccc2F)c2nccn2C)cc1 (stereo not drawn)	-98
Cc1occc1C(=O)N1C[C@@H]2CCCO[C@@H]2[C@H](NC(=O)CC2CC2)C1	-27.2
Cc1cc(N2CCC(Cc3ccccc3)CC2)nc(-c2ccncc2)n1	-64.9
CCc1nc(C)c(C(=O)NCCn2nc3ccccn3c2=O)s1	-71.9
CCc1nnc(Nc2cccc(C3CCN(S(=O)(=O)N(C)C)CC3)n2)s1	7.99
CC(=O)N1CCC2(CC1)CN(C(=O)c1cccnc1)c1ccc(F)cc12	-31.7
COCCN1C[C@@H]2CN(C(=O)CC3CC3)C[C@@H]2C1=O	53.5
COc1c(CNCc2ccccc2Cn2cccn2)c(C)nn1C	57.4
CCN1CCC(CNC(=O)c2cc(Cl)c[nH]2)CC1	-108
CS(=O)(=O)CCC(=O)Nc1nccn1Cc1ccccc1Cl	-70.9

Structure (SMILES)	INHIBITION [%]
CCc1nc(C2CCCN2CC(=O)NCCOc2ccccc2)no1 (stereo not drawn)	58.6
CC(C)(N)C(=O)N1CCC(c2nccnc2Oc2ccccc2F)CC1	-4.82
O=S(=O)(NCCCn1cncn1)c1ccc2c(c1)CCCC2	-159
Fc1ccc(CN2CCC3(CCN(Cc4nccs4)CC3)C2)cc1	57.9
Cc1nc2ccccn2c1CC(=O)N[C@@H]1CC[C@@H](N2CCOCC2)[C@@H]1O	-72.5
COc1ccccc1-c1ncc(CN2C[C@@H](N(C)C)[C@H](C(C)C)C2)s1	54.7
Cc1ccc(NC2CCN(C(=O)Cn3nc(C)cc3C)CC2)nn1	-1.51
COCCN1C[C@H]2[C@@H](C1)N(Cc1cnn(C)c1)CC[C@H]2OC	-59.7
COc1ccc(OCCNCc2c(C)nn(C)c2N(C)C)cc1	-64.9
CS(=O)(=O)N1C[C@@H]2COC[C@]2(CN2CCOCC2)C1	-107
COc1cccc(CN2CCCCCC2c2sccc2C)c1O (stereo not drawn)	-7.83
COCC1Cn2nnc(-c3cnn(C)c3)c2CN1Cc1ccc(C)s1 (stereo not drawn)	-9.62
Cc1cnn(CC2CN(CC(=O)Nc3cccnc3)CCO2)c1 (stereo not drawn)	-66
Cc1ccc(C(CNCc2nccn2C)N2CCOCC2)s1 (stereo not drawn)	-28.6
CCC(=O)N1CCCC1c1ccsc1 (stereo not drawn)	-72.1
CN1CCC(N(Cc2ccco2)S(=O)(=O)c2ccc(Cl)cc2)CC1	56.8
CCn1c(CN(C)Cc2cnc(C)s2)nc2c(F)cccc21	-30.4
COc1ccc(F)c(CN(CCCn2ccnc2)Cc2ccc(C)s2)c1	39.5
COc1cc(CCC(=O)N2CCC(c3cc4ncccc4[nH]3)CC2)on1	-0.239
Cc1cc(N2CCC(Cc3ncccn3)C2)ncn1 (stereo not drawn)	-89.6
